Bioassay records (PubChem BioAssay)
PKM2 act: activators of human pyruvate kinase M2; P14618; purified PKM2, Kinase-Glo ATP luminescence, activation; response scale: 0% is enzyme alone, no compound; Potency, µM (doses to about 57.5 µM), for the others: at the top dose activation, most hits filed as activators; 260,000 tested, 0.34% active; note: potency is the fitted concentration of half-maximal effect; nearly all actives have a fitted effect of over 55% in size
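Purified hPK-M2 (>95% pure) converted ADP (0.1 mM final) to ATP with 0.5 mM PEP in 50 mM imidazole pH7.2, KCl, MgCl2, Tween 20, BSA; 1 h at room temperature. ATP detected by Kinase-Glo luminescence.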
rTrxR1 inhibitor: inhibitors of rat thioredoxin reductase 1. recombinant rTrxR1, NADPH fluorescence consumption, selenite substrate. O89049. Potency, µM (doses to about 114 µM), for inactives: at the top dose activity change, negative = inhibition, most hits filed as inhibitors. AID 588453. 390,000 tested, 1% active; note: potency is the fitted concentration of half-maximal effect; nearly all actives have a fitted effect of over 65% in size
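Rat TrxR1 (90 nM in the dispensed reagent) was pre-reduced with 400 uM NADPH for 5 min at room temperature, then incubated with compound for 15 min. After 400 uM selenite was added, NADPH fluorescence (Ex 340/Em 450 nm) was followed for 8 min.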
GALK inh: blocks human galactokinase activity; P51570; Purified GALK, Kinase-Glo residual ATP luminescence; Potency, µM (titrated, usually from 57.5 µM), without a hit: at the highest dose activity change, negative = inhibition, hits mostly inhibitors; 270,000 tested, 0.007% active; AID 1868; note: potency is the fitted concentration of half-maximal effect
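5 nM enzyme, 35 uM ATP, 100 uM galactose, 20 mM HEPES pH8.0, 5 mM MgCl2; 1 h RT; residual ATP by Kinase-Glo Plus luminescence, qHTS format.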
PI4K2A block: blocks human PI4K2A kinase activity | activity change, negative = inhibition, % at 76.9 µM | purified PI4K2A, ADP-Glo luminescence, 1 h; active compounds read low | 420,000 tested, 0.13% active; in the data active = activity change below about -50%; inconclusive = mostly about -30% to -49%;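 note: -100% = wells without enzyme as full effect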
Target sequence (Q9BTU6 whole entry, looked up): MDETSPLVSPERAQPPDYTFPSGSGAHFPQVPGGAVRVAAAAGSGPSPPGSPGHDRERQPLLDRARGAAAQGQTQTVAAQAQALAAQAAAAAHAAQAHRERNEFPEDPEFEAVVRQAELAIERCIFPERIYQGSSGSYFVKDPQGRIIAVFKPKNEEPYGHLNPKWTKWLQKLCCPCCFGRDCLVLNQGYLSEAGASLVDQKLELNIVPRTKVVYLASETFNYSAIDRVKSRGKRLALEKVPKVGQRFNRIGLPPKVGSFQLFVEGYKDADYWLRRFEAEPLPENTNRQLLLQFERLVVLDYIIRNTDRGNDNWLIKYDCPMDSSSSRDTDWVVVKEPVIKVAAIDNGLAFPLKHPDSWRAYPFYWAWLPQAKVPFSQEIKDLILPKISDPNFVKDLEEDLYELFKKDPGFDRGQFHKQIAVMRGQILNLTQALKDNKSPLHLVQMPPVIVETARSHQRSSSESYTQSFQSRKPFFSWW
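PI4K2A activity was measured by ADP-Glo luminescence: enzyme (4 ug/mL stock) and phosphatidylinositol (1.2 mM stock) in Tris pH 7.5/MgCl2/EGTA/Triton X-100 buffer were reacted with ATP (300 microM stock) for one hour at ambient temperature.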
TrxR1 substrate: rat thioredoxin reductase 1 substrate activity; O89049; purified TrxR1 substrate turnover, NADPH consumption readout; Potency, µM (series often up to 114 µM), for inactives: at the highest dose activity change, negative = substrate turnover; 390,000 tested, 0.01% active; AID 588456; note: potency is the fitted concentration of half-maximal effect; nearly all actives have a fitted effect of over 50% in size
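Rat TrxR1, dispensed at 90 nM, was prereduced with 400 uM NADPH (final) for 5 min at ~22 deg C, then incubated with compound 15 min before 400 uM selenite. A first-read NADPH fluorescence drop versus no-compound background flagged substrates.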
An asterisk follows results filed as active; ? = inconclusive; nt = no result shown; ! = not active in a repeat; [ ] = another dose, or the depositor's remark. Most compounds without a hit are left out; they make up all but 1.2% or so of the library. Unless noted, calls come from the whole dose curve; as a rule, active = well fitted curve in the direction sought with a large enough effect; inconclusive = small, poorly fitted or top-dose-only effect, or another doubt; inactive = no such curve, though single readings can be large; an effect the other way counts as inactive or inconclusive. Unless noted, % is set by controls: 0 for no effect and ±100 for the full control effect.

SMILES	PKM2 act	rTrxR1 inhibitor	GALK inh	PI4K2A block	TrxR1 substrate
CC(=O)C1=C(c2ccccc2)OC(N)=C(C#N)C1c1ccccc1C (stereo unspecified)	6%	-12%	0%	1	-3%
O=c1[nH]c(-c2ccc(-c3cccc(Cl)c3)o2)nc2ccccc12	nt	50µM*	nt	3	13%
Cc1ccc(O)c(NC(=O)CCS(=O)(=O)c2nc(-c3cccs3)cc(C(F)(F)F)n2)c1	nt	20µM*	nt	6	-3%
CCC/C=C1/CCCOC(C(=O)NCCN2CCOCC2)(C(F)(F)F)C1 (stereo unspecified)	nt	-9%	nt	3	-1%
CCOC(=O)c1ccc(N2C(=O)C=CC2=O)cc1	-8%	8.9µM*	0%	2	9%
COc1ccc(NC(=O)C2=C(C)Nc3ncnn3C2c2sccc2C)cc1 (stereo unspecified)	nt	11%[57.1 µM]	nt	0	2%[57.1 µM]
CSC1=C(C#N)C(c2ccccc2Cl)C2=C(CCCC2=O)N1 (stereo unspecified)	0%	nt	2%	nt	nt
Cc1ccc(CNC(=O)Nc2cccs2)cc1	25µM*	-17%	-3%	5	-6%
COc1cc(/C=C2\N=C(c3ccccc3)OC2=O)ccc1OC(C)=O	-1%	-1%	3%	5	-4%
NS(=O)(=O)c1ccc(NC2=CC(c3ccc([N+](=O)[O-])cc3)N(c3ccc(S(N)(=O)=O)cc3)C2=O)cc1 (stereo unspecified)	3%	50µM*	-7%	4	-7%
CCc1nnc(NS(=O)(=O)c2ccc(NC(=O)OC)cc2)s1	28µM*	21%	4%	9	-2%
COC1=CC(=O)c2c(ccc3ncnc(N)c23)C1=O	nt	?	nt	-58*	79µM*
COc1cccc(C(c2c(O)cc(C)n(Cc3ccco3)c2=O)N2CCC(C)CC2)c1 (stereo unspecified)	nt	-13%[57.1 µM]	nt	3	1%[57.1 µM]
Cc1ccc2ncc3c(-c4ccccc4)nn(CC(=O)NC4CCCCC4)c3c2c1	nt	24%[57.1 µM]	nt	-10	2%[57.1 µM]
C=C1C(=O)O[C@H]2C[C@H]1[C@@H](OC(C)=O)C/C(C)=C/CC/C(C)=C\CC[C@]2(C)O	nt	-14%	nt	5	1%
CC(=O)OC1(C(C)=O)CCC2C3CC(C(F)(F)F)C4=CC(=O)CCC4(C)C3CCC21C (stereo unspecified)	nt	16µM*	nt	-4	0%
COc1cccc(-c2noc(COc3ccc(C(C)(C)C)cc3)n2)c1	nt	27%	nt	-1	2%
Fc1ccc(C2Nc3cccc4cccc(c34)N2)cc1	nt	25µM*	0%	4	-2%
O=C(COC(=O)c1ccc([N+](=O)[O-])o1)Nc1ccc(Br)cc1F	nt	5µM*	nt	-6	-6%
O=C(c1cccs1)c1no[n+]([O-])c1C(=O)c1cccs1	0%	0.71µM*	-5%	-1	4%
C=C1C(=O)O[C@@H]2[C@H]3O[C@]3(C)CC/C=C(\C)CC[C@@H]12	nt	56µM*	nt	20	1%
Cc1c(C)c2cc(Cl)c(OCc3nn[nH]n3)cc2oc1=O	28µM*	8%[57.1 µM]	2%	-10	146%
CCOC(=O)Cc1nc(N2CCN(Cc3cccc4c3OCO4)CC2)c2c(C)c(C(=O)OCC)sc2n1	nt	nt	nt	-1	nt
Cc1cc(SCC(=O)NC(=O)NCc2ccco2)nc2ccccc12	22%	71µM*	-1%	-1	-2%
O=C1S/C(=C\c2ccc(N3CCOCC3)o2)C(=O)N1Cc1c(F)cccc1Cl	2.5µM*	2.5µM*	-2%	-1	4%[57.1 µM]
SMILES	PKM2 act	rTrxR1 inhibitor	GALK inh	PI4K2A block	TrxR1 substrate
CC(C)c1ccc(NC(=O)c2cnc3sc(N4CCOCC4)nn3c2=O)cc1	nt	-12%[57.1 µM]	nt	2	-12%[57.1 µM]
CCc1nnc(NS(=O)(=O)c2ccc(NC(=S)NC(=O)c3ccc(F)cc3)cc2)s1	-4%	18µM*	-3%	0	-3%
CC(=O)N1CC(=O)N=C1SCC(=O)Nc1nc(C)c(-c2ccccc2)s1	20µM*	13%[57.1 µM]	1%	-5	-3%[57.1 µM]
CC1CCN(S(=O)(=O)c2ccc3nc(NCc4ccccc4)ccc3c2)CC1	nt	13%[57.1 µM]	nt	-7	3%[57.1 µM]
CCCCN(CCCC)CCCNC(=O)C1CC(c2cc(C(F)(F)F)cc(C(F)(F)F)c2)=NO1 (stereo unspecified)	nt	14%[57.1 µM]	nt	-66*	9%[57.1 µM]
CCOc1cccc2sc(NC(=O)CCS(=O)(=O)c3ccccc3)nc12	-5%	4%	5%	4	-1%
Fc1ccc(CSc2nnc(-c3cccnc3)n2Cc2ccco2)cc1	-2%	?	0%	-1	18%
CN(C)S(=O)(=O)c1ccc(C(=O)Nc2cccnc2)cc1	0%	6%[57.1 µM]	-4%	2	-13%
COC(=O)[C@@]1(Cc2ccc(OC)cc2)[C@H]2c3cc(C(=O)N(C)C)n(Cc4ccc(C)o4)c3C[C@H]2CN1C(=O)c1ccccc1	8.9µM*	nt	nt	nt	nt
COCCCN1C(=O)[C@H](CC(=O)NCc2ccc(C)o2)[C@]2(C(=O)OC)CCCCC=C12	nt	nt	nt	-2	nt
CC(=O)CS(=O)(=O)c1ccc(Oc2ccc(S(=O)(=O)CC(C)=O)cc2)cc1	21%	-74%	-3%	0	8%[57.1 µM]
CCN1/C(=C/C(C)=C/c2sc3ccccc3[n+]2CC)Sc2ccccc21	-54%	17%[57.1 µM]	11%	-51*!	-5%[57.1 µM]
NN/C(=C\[N+](=O)[O-])Nc1ccccc1	-6%	16µM*	11%	-1	0%
CN(C)S(=O)(=O)c1cccc(NC(=S)Nc2cc(Cl)cc(Cl)c2)c1	1%	20µM*	0%	-4	-8%
COc1ccccc1NC(=O)CN(c1ccc([N+](=O)[O-])cc1)S(=O)(=O)c1ccccc1	10µM*	-3%[57.1 µM]	1%	-1	3%[57.1 µM]
O=C(CSc1nc2ccccc2c2nc3ccccc3n12)NCc1ccco1	?	-1%[57.1 µM]	0%	-53*	9%[57.1 µM]
COc1ccc(C(=O)NCCn2cc(SCC(=O)NCCc3ccc(OC)c(OC)c3)c3ccccc32)cc1	nt	3%	nt	3	-3%
COC(=O)[C@@]1(Cc2ccc(OC)cc2)[C@H]2c3cc(C(=O)N(C)C)n(CCO)c3C[C@H]2CN1C(=O)c1ccccc1	-2%	nt	nt	nt	nt
CCN(CC)c1ccc(NC(=O)CCCN2C(=O)C(c3ccccc3)Oc3cccnc32)c(C)c1 (stereo unspecified)	nt	16%	nt	0	-4%
COc1ccccc1N1CCN(C(=O)c2c(C)oc3ncn(C)c(=O)c23)CC1	nt	5%	nt	2	0%
Cc1ccc2occ(-c3cc(-c4ccccc4)nc4c3COc3ccccc3-4)c(=O)c2c1	nt	14%[11.4 µM]	nt	4	8%[11.4 µM]
COc1cc(Nc2ccccc2Cl)c([N+](=O)[O-])nc1[N+](=O)[O-]	4%	0.4µM*	1%	2	-4%[57.1 µM]
